# Experimental data taken from PubChem BioAssay (NCI).
# “And” between values parts separate entries of the source, which are not always exact repeats. Identical values can stand only once. This is part of a sample that, as a whole, favours compounds with a hit. Of some 83,000 tested, about 20% had one in any assay.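 In brief: 96-well plates, 48 h treatment, single concentration, percent growth endpoint.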 Values without a mark were called inactive. The source made the active and inactive calls. The calls were made as follows: active = growth percent below 10; inactive = the rest.
# Columns and labels:
# Assay in all cases: NCI-60 one-dose screen, 48 h (100 = growth as untreated, 0 = no growth, -100 = all killed)
# K-562 leukemia = details: 10 µM unless noted
# MALME-3M melanoma = details: 10 µM unless noted
# MDA-MB-231 breast = details: 10 µM unless noted
# RXF 393 renal = details: 10 µM unless noted
# SF-268 CNS = details: 10 µM unless noted
# SF-295 CNS = details: 10 µM unless noted
# SF-539 CNS = details: 10 µM unless noted
# UACC-257 melanoma = details: 10 µM unless noted
# M14 melanoma = details: 10 µM unless noted
# HCT-15 colon = details: 10 µM unless noted
# HT29 colon = details: 10 µM unless noted
# SNB-75 CNS = details: 10 µM unless noted
# SNB-19 CNS = details: 10 µM unless noted
# U251 CNS = details: 10 µM unless noted
# PC-3 prostate = details: 10 µM unless noted
# SK-MEL-5 melanoma = details: 10 µM unless noted
# UACC-62 melanoma = details: 10 µM unless noted
# LOX IMVI melanoma = details: 10 µM
# SK-MEL-28 melanoma = details: 10 µM unless noted
# DU-145 prostate = details: 10 µM unless noted
Structure (SMILES),growth (K-562 leukemia),growth (MALME-3M melanoma),growth (MDA-MB-231 breast),growth (RXF 393 renal),growth (SF-268 CNS),growth (SF-295 CNS),growth (SF-539 CNS),growth (UACC-257 melanoma),growth (M14 melanoma),growth (HCT-15 colon),growth (HT29 colon),growth (SNB-75 CNS),growth (SNB-19 CNS),growth (U251 CNS),growth (PC-3 prostate),growth (SK-MEL-5 melanoma),growth (UACC-62 melanoma),growth (LOX IMVI melanoma),growth (SK-MEL-28 melanoma),growth (DU-145 prostate)
O=C1C=Cc2ccccc2/C1=C/c1nc(-c2ccccc2)oc1O,96.8%,74.4%,73.6%,101%,84.8%,101%,87.7%,105%,93.5%,92.4%,108%,70.8%,102%,95%,89.1%,92.4%,93.8%,84.8%,106%,
O=C(/C=C/c1ccccc1)c1ccccc1O,51.6%,97.2%,91.5%,65.7%,85.2%,94.8%,89.9%,91.8%,,67.3%,84.5%,63.7%,80.1%,61.1%,92.9%,94.9%,85.8%,34.9%,93.9%,
Nc1ccc(Oc2ccccc2)c(Cl)c1,115%,,111%,100%,93%,92.1%,91.7%,94.7%,,92.6%,104%,,102%,84.1%,100%,95.6%,107%,103%,106%,104%
CC(/C=N/NC(N)=S)Cc1ccc(C(C)C)cc1 (stereo not given),,82.9%,85.4%,69.2%,129%,73.2%,59%,69.9%,74.2%,80.2%,47.1%,71.4%,69.3%,88.7%,73.5%,,54.5%,79.5%,82.4%,129%
CCOc1ccc(C(CN2CCOCC2)C(C)=O)cc1OC (stereo not given),45.5%,84%,94.6%,85.8%,105%,102%,89.6%,90%,93.8%,54.2%,107%,85.9%,103%,95.9%,101%,93.6%,93.6%,68.9%,102%,
C1=C(c2ccccc2)c2ccccc2C1,88.3%,,,106%,96.6%,91%,99.5%,133%,92.2%,87.6%,105%,90.9%,,108%,82.6%,108%,,89.7%,116%,109%
Nc1cccc2cccc([N+](=O)[O-])c12,,111%,,110%,109%,95.6%,113%,100%,107%,105%,106%,81.8%,102%,101%,103%,111%,98.9%,105%,96.4%,118%
O=C(c1ccccc1)c1ccc(O)c2ncccc12,15%,56.1%,38.2%,41.8%,34.3%,74.6%,21.6%,17.3%,35.5%,25.7%,96.1%,58.7%,38.4%,28.4%,32.2%,26.8%,33.9%,31.4%,68%,
CC1(C)OC2C(COC(c3ccccc3)(c3ccccc3)c3ccccc3)OC(c3c[nH]c4c(N)ncnc34)C2O1 (stereo not given),32.4%,93.5%,75.7%,79%,57.4%,57.9%,90%,74.9%,52.5%,55.3%,46.4%,61.9%,66.1%,56.7%,25%,60.8%,65.2%,54.8%,66.8%,
NC(CS/C(Cl)=C/Cl)C(=O)O (stereo not given),89.2%,89.6%,88.1%,105%,99.3%,9.28% (active),104%,78.3%,58.2%,85.5%,86.8%,103%,85.9%,84.7%,64.1%,-60.9% (active),77.4%,-57.3% (active),73%,
CCOc1cc(F)c([N+](=O)[O-])cc1[N+](=O)[O-],0.671% (active),-19.2% (active),37.9%,12.4%,77.6%,96.9%,,56.5%,,,2.66% (active),64.5%,92.2%,29.6%,66.4%,76.7%,78.2%,-44% (active),70.1%,
C[C@@H]1CCC([C@@H](C)[C@H]2CC[C@H]3[C@@H]4CC[C@H]5C[C@@H](O)CC[C@]5(C)[C@H]4CC[C@]23C)=NC1,,,,,,,,,,,,,,,,,-45.8% [100 µM] (active) and -54.1% [100 µM] (active),,,
NNc1cccc([N+](=O)[O-])c1,,101%,58.9%,122%,72.6%,89.5%,100%,99%,99.9%,101%,99.6%,,107%,89%,86.4%,109%,77.2%,76.6%,115%,104%
CCCCN(CCCC)CCCCCCCCCCO,93.9%,,120%,106%,109%,,105%,106%,93%,94.3%,89.2%,101%,110%,102%,115%,103%,114%,95.2%,112%,111%
CCCCCCCCCCCCCCCc1ccc(C(=O)C[n+]2ccccc2)cc1,-81.6% (active),,-53.8% (active),,-87% (active),-74.8% (active),-98.4% (active),-76.3% (active),-90.4% (active),-48.6% (active),-39.3% (active),-55% (active),-84.1% (active),-42.2% (active),-90.7% (active),-31.6% (active),-27.6% (active),-55.9% (active),-14.5% (active),-97.6% (active)
CCOC(=O)/C(=C\c1ccc2ccccc2c1)P(=O)(OCC)OCC,11.8%,72.1%,16.3%,-23.4% (active),42.6%,60.1%,28.9%,63.8%,31.7%,2.93% (active),3.89% (active),35.2%,41.8%,38.2%,58.5%,44.4%,9.26% (active),-55.6% (active),18.7%,
CCOc1ccc(Nc2nc3c(s2)C(=O)c2ccccc2C3=O)cc1,37.2%,52.9%,33.9%,105%,73%,102%,108%,94.7%,85.9%,30.4%,115%,76.3%,89.9%,78.9%,57.4%,62.1%,56.6%,-5.52% (active),106%,
CCN(CC)CCNc1ccc([N+](=O)[O-])c2sc3ccccc3c(=O)c12,10.2%,-8.2% (active),56.2%,5.72% (active),32.2%,7.95% (active),21.9%,29.3%,34.1%,23%,9.13% (active),34.8%,34.8%,22.8%,27.3%,21.1%,35.7%,19.4%,35.4%,
